Records with an inconclusive call do not appear. Calls of active or inactive are those of the source. Unless noted, calls come from the whole dose curve.
How the values were obtained:
[1] = Nuclear factor erythroid 2-related factor 2/antioxidant responsive element (Nrf2/ARE) small molecule agonists: qHTS cell viability counter screen in human keratinocytes (AID 1919968; active = well fitted curve in the direction sought with a large enough effect in the repeat runs; an effect the other way counts as inactive or inconclusive; note: nearly all actives have a fitted effect of over 55% in size)
Procedure, shortened: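 Stably transfected HaCaT (KeratinoSens), 1,500/well. Test agents in DMSO were applied for 23 h, 37 C/5% CO2. CellTiter-Fluor was incubated 1 h before the fluorescence read.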

[2] = Nuclear factor erythroid 2-related factor 2/antioxidant responsive element (Nrf2/ARE) small molecule agonists: luciferase reporter gene qHTS assay in human keratinocytes (AID 1919969); note: nearly all actives have a fitted effect of over 35% in size
[3] = biological target: Gonadotropin-releasing hormone receptor (Homo sapiens) (UniProt P30968); test: Human gonadotropin-releasing hormone receptor (GnRHR) small molecule agonists, calcium flux assay in GnRHR-HEK293 cells (AID 1920063); note: nearly all actives have a fitted effect of over 35% in size
Sequence of Gonadotropin-releasing hormone receptor (Homo sapiens) (P30968 whole entry, looked up): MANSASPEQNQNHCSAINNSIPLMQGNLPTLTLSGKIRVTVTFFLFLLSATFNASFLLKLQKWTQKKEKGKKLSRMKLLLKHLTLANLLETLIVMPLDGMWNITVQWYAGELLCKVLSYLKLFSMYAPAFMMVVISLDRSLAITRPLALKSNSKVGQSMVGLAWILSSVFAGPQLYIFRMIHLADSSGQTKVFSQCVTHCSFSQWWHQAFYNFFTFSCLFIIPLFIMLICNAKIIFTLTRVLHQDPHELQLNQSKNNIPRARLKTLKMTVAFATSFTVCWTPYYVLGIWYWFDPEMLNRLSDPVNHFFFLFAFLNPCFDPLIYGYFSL
Procedure, shortened: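 Stable human GnRHR HEK293 line. 18 h plating, then calcium dye for 1 h at 37 C. Agonist-mode compound addition from DMSO stocks; fluorescence monitored 3 min.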

[4] = biological target: KiSS-1 receptor (Homo sapiens) (UniProt Q969F8); test: Human kisspeptin (KISS1R) small molecule agonists, calcium flux assay in KISS1R-HEK293 cells (AID 1920064; active = well fitted curve in the direction sought with a large enough effect in the repeat runs; an effect the other way counts as inactive or inconclusive)
Sequence of KiSS-1 receptor (Homo sapiens) (Q969F8 whole entry, looked up): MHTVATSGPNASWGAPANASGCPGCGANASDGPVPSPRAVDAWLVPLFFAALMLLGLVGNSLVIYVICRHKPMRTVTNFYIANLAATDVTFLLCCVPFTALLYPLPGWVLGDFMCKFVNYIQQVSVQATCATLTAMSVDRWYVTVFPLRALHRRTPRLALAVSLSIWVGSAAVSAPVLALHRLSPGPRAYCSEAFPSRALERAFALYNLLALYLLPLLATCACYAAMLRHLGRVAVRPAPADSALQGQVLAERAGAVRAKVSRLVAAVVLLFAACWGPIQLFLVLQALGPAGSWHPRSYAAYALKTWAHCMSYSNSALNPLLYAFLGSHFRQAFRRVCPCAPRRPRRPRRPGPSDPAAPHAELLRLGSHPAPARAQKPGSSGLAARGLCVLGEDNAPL
Procedure, shortened: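 After overnight (18 h) culture at 37 C/5% CO2, human KISS1R-HEK293 cells received calcium dye for 1 h, then test compound; emission at 540 nm (excitation 480 nm) was tracked for 3 min.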

[5] = G protein-coupled receptor (GPCR) small molecule agonists, calcium flux assay: HEK293 wild type cell line counter screen (AID 1920065)
Procedure, shortened: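 Following 18 h incubation at 37 C/5% CO2, plates got calcium dye for 1 h; compounds, ATP or DMSO were then pinned in and fluorescence followed kinetically (480/540 nm).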

[6] = p53 small molecule agonists, cell-based qHTS assay with human liver microsomes: qHTS cell viability counter screen (AID 1963579); note: nearly all actives have a fitted effect of over 45% in size
Procedure, shortened: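 Metabolic activation used human liver microsomes and NADPH, both 0.5 mg/mL final, over 16 hours at 37 C on p53RE-bla cells (4,000/well). Cytotoxicity measured by CellTiter-Glo luminescence, 30 min at room temperature.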

[7] = p53 small molecule agonists, cell-based qHTS assay with rat liver microsomes: qHTS cell viability counter screen (AID 1963580); note: nearly all actives have a fitted effect of over 45% in size
Procedure, shortened: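 After the beta-lactamase ratio was read, CellTiter-Glo was added to the same wells and luminescence measured at 30 min; cells had been treated 16 h at 37 C with compounds, rat liver microsomes and NADPH (0.5 mg/mL final each).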

[8] = p53 small molecule agonists, cell-based qHTS assay: qHTS cell viability counter screen (AID 1963581); note: nearly all actives have a fitted effect of over 45% in size
Procedure, shortened: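 qHTS counter screen: 16 h compound exposure at 37 C of p53RE-bla HCT-116 cells (4,000 per well, seeded 5 h prior), cell viability by ATP luminescence.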

[9] = biological target: 5-hydroxytryptamine receptor 2A (Homo sapiens) (UniProt P28223); test: 5-hydroxytryptamine receptor 2A (HTR2A) small molecule antagonists, cell-based qHTS assay (AID 1963586); note: nearly all actives have a fitted effect of over 45% in size
Sequence of 5-hydroxytryptamine receptor 2A (Homo sapiens) (P28223 whole entry, looked up): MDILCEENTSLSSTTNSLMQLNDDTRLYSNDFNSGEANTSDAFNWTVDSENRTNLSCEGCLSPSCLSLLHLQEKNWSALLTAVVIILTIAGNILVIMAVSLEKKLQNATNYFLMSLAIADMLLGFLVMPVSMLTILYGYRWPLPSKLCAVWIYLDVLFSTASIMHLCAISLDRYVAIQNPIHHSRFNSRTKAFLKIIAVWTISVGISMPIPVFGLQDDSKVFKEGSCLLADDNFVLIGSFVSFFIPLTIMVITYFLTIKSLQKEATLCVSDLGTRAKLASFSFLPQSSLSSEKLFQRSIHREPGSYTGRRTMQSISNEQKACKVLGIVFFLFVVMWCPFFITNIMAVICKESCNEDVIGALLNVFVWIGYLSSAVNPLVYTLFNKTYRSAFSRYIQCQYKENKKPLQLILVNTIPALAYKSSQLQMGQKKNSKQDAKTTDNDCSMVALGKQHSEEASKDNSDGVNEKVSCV
Procedure, shortened: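 CHO cells stably expressing human HTR2A were plated for 18 h at 37 C, then loaded with calcium dye for 1 h. Compounds were preincubated 5 min at room temperature before DOI (4 nM solution) was added. Kinetic fluorescence was read for 3 min.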

[10] = biological target: 5-hydroxytryptamine receptor 2A (Homo sapiens) (UniProt P28223); test: 5-hydroxytryptamine receptor 2A (HTR2A) small molecule agonists, cell-based qHTS assay (AID 1963587); note: nearly all actives have a fitted effect of over 30% in size
Procedure, shortened: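 CHO cells stably expressing human HTR2A, plated 18 h, loaded with calcium dye 1 h at 37 C. Agonist mode: compounds added and intracellular calcium fluorescence recorded kinetically for 2 min at 1 sec intervals.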

[11] = biological target: Muscarinic acetylcholine receptor M1 (Homo sapiens) (UniProt P11229); test: Cholinergic receptor muscarinic 1 (CHRM1) small molecule antagonists, cell-based qHTS assay (AID 1963588); note: nearly all actives have a fitted effect of over 40% in size
Sequence of Muscarinic acetylcholine receptor M1 (Homo sapiens) (P11229 whole entry, looked up): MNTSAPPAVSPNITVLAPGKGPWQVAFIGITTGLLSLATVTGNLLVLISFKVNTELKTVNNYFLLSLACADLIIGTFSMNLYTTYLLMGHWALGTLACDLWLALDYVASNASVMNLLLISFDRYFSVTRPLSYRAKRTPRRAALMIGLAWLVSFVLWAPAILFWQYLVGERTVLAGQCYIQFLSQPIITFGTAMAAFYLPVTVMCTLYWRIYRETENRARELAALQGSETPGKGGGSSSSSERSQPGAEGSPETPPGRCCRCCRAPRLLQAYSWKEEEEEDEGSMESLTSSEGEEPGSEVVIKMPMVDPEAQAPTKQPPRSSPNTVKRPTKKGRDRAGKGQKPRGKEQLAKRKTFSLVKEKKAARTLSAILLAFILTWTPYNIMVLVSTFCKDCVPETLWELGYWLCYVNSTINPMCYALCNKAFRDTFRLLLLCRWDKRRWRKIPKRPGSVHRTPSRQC
Procedure, shortened: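 Compounds were tested at 15 concentrations in three independent runs. Dye-loaded CHRM1-CHO cells were exposed 5 min at room temperature before stimulation by acetylcholine added at 50nM. Intracellular calcium was read kinetically on FDSS for 3 min.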

[12] = biological target: Muscarinic acetylcholine receptor M1 (Homo sapiens) (UniProt P11229); test: Cholinergic receptor muscarinic 1 (CHRM1) small molecule agonists, cell-based qHTS assay (AID 1963589); note: nearly all actives have a fitted effect of over 35% in size
Procedure, shortened: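 Kinetic fluorescence (1 s intervals) of calcium-sensitive dye in human M1 CHO cells after compound addition; cells pre-incubated 18 h at 37 C/5% CO2 and dye-loaded 1 h.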

[13] = cAMP Responsive Elements (CRE) small molecule agonists, cell-based qHTS assay (AID 1963590)
Procedure, shortened: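 Test agents in DMSO were incubated 3 h at 37 C/5% CO2 with CRE-bla HEK 293T cells seeded 18 h earlier; LiveBLAzer B/G FRET substrate was added and read after 2 h at room temperature.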

[14] = biological target: Beta-2 adrenergic receptor (Homo sapiens) (UniProt P07550); test: Adrenergic beta2 receptor (ADRB2) small molecule antagonists, cell-based qHTS assay (AID 1963592); note: series mostly up to about 92 µM; nearly all actives have a fitted effect of over 50% in size
Sequence of Beta-2 adrenergic receptor (Homo sapiens) (P07550 whole entry, looked up): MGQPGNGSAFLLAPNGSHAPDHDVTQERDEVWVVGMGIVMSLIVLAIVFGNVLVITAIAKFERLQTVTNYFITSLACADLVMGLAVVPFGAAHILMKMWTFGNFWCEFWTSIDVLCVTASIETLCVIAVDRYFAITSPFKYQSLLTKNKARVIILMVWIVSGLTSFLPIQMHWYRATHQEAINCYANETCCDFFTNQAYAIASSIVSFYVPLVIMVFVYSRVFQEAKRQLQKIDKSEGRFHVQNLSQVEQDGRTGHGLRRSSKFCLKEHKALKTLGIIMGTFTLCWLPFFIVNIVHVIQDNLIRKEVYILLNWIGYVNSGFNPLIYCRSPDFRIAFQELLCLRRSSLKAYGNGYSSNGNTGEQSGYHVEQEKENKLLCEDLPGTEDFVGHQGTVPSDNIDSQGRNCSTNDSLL
Procedure, shortened: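 Assay format: CHO-ADRB2 cells, 18-20hr seeding at 37C/5% CO2, then compound plus 1nM isoproterenol agonist mix for 0.5hr RT. Homogeneous time-resolved fluorescence cAMP detection after 1hr, expressed as 665/615 nm ratio.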

[15] = biological target: D(2) dopamine receptor (Homo sapiens) (UniProt P14416); test: Dopamine D2 receptor (DRD2) small molecule agonists, cell-based qHTS assay (AID 1963594); note: nearly all actives have a fitted effect of over 35% in size
Sequence of D(2) dopamine receptor (Homo sapiens) (P14416 whole entry, looked up): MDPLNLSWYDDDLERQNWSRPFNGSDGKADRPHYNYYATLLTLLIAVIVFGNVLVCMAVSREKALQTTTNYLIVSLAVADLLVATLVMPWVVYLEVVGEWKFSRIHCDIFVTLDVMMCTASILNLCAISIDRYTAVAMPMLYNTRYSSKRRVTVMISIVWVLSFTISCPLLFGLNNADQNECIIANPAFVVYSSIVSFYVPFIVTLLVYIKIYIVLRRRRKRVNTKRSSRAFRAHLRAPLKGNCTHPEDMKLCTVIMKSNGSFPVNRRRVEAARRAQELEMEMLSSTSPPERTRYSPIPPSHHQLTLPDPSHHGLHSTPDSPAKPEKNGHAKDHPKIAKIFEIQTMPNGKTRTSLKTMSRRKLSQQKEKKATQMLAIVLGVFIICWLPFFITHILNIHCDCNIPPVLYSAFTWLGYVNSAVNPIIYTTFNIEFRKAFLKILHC
Procedure, shortened: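 HEK293 cells stably expressing human DRD2, pre-treated with PDE inhibitor Ro20-1724 (0.1 mM final) and compound 10 min at room temperature, then stimulated with NKH477 (200nM […]) for 30 min. cAMP read by HTRF (665/620 nm).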

[16] = cAMP Responsive Elements (CRE) small molecule antagonists, cell-based qHTS assay (AID 1963591; active = well fitted inhibition curve with a large enough effect in the signal ratio in the repeat runs, not every such curve was filed as active; the % refers to the signal ratio)
Procedure, shortened: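 Reporter line CRE-bla HEK 293T in dialyzed-FBS DMEM; cells preincubated 18 h, treated 3 h with compound plus NKH477 (0.25 uM final); LiveBLAzer FRET, 2 h RT.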

[17] = biological target: D(2) dopamine receptor (Homo sapiens) (UniProt P14416); test: Dopamine D2 receptor (DRD2) small molecule antagonists, cell-based qHTS assay (AID 1963595; active = well fitted inhibition curve with a large enough effect in the signal ratio in the repeat runs, with a control signal flat; the % refers to the signal ratio)
Procedure, shortened: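 Antagonism was scored as restored cAMP in HEK293-DRD2 cells. These cells were stimulated with 200 nM NKH477 and 12 nM quinpirole for 30 min at room temperature, in the presence of 0.1 mM Ro20-1724.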

[18] = biological target: Beta-2 adrenergic receptor (Homo sapiens) (UniProt P07550); test: Adrenergic beta2 receptor (ADRB2) small molecule agonists, cell-based qHTS assay (AID 1963593);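 note: CHO cells stably overexpressing human ADRB2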
Procedure, shortened: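 CHO cells stably over-expressing ADRB2 were plated overnight at 37C, then dosed with compounds plus a stimulation mix containing 100uM IBMX and 25uM Ro-20-1724 for 0.5hr at room temperature. cAMP was measured by HTRF competition, 1hr.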
% is set by controls: 0 for no effect and ±100 for the full control effect.

CCCC(=O)OC/C=C(\C)CCC=C(C)C
inactive: Potency [1] | Potency [2] | Potency [3] | Potency [4] | Potency [5] | Potency [6] | Potency [7] | Potency [8] | Potency [9] | Potency [10] | Potency [11] | Potency [12] | Potency [13] | Potency [14] | Potency [15]

CNC1CCCN(c2c(F)cc3c(=O)c(C(=O)O)cn(C4CC4)c3c2OC)C1 (centres undefined)
inactive: Potency [1] | Potency [2] | Potency [3] | Potency [4] | Potency [5] | Potency [6] | Potency [7] | Potency [8] | Potency [9] | Potency [10] | Potency [11] | Potency [12] | Potency [16] | Potency [14] | Potency [17]

CCCC(=O)O[C@]1(C(=O)COC(=O)CC)CC[C@H]2[C@@H]3CCC4=CC(=O)CC[C@]4(C)[C@H]3[C@@H](O)C[C@@]21C
inactive: activity change, negative = cytotoxicity [1] -1.05% [at 19 µM] | activity, positive = activation [2] -4.28% [at 19 µM] | activity change [3] 1.71% [at 11.8 µM, active compounds read high] | activation [4] -0.661% [at 15.8 µM] | activation [5] -0.97% [at 11.8 µM] | activity change, negative = cytotoxicity [6] 0.226% [at 13.5 µM] | activity change, negative = cytotoxicity [7] 1.95% [at 13.5 µM] | activity change, negative = cytotoxicity [8] -11% [at 13.5 µM] | activity, negative = inhibition [9] -43.5% [at 12.7 µM] | activation [10] 1.9% [at 15.9 µM] | activity, negative = inhibition [11] 0.329% [at 12.6 µM] | activation [12] 5.7% [at 15.8 µM] | activity change, negative = inhibition [16] 0.328% [at 18.9 µM] | activity change, negative = inhibition [14] 0.289% [at 19 µM] | activity change, negative = inhibition [17] -0.509% [at 18.9 µM]

CCCCCC/C=C/C=O
inactive: Potency [1] | Potency [2] | Potency [3] | Potency [4] | Potency [5] | Potency [6] | Potency [7] | Potency [8] | Potency [9] | Potency [10] | Potency [11] | Potency [12] | Potency [14] | Potency [18] | Potency [15] | Potency [17]

O=C(O)C(c1ccc(Cl)cc1)c1ccc(Cl)cc1
inactive: Potency [1] | Potency [2] | Potency [3] | Potency [4] | Potency [5] | Potency [6] | Potency [7] | Potency [8] | Potency [9] | Potency [10] | Potency [11] | Potency [12] | Potency [16] | Potency [14] | Potency [15] | Potency [17]

C[C@H]1COc2c(C3(N)CC3)c(F)cc3c(=O)c(C(=O)O)cn1c23
inactive: Potency [1] | Potency [2] | Potency [3] | Potency [4] | Potency [5] | Potency [6] | Potency [7] | Potency [8] | Potency [9] | Potency [10] | Potency [11] | Potency [12] | Potency [16] | Potency [14] | Potency [18] | Potency [15] | Potency [17]

CCC(C)COC(C)=O (centres undefined)
inactive: Potency [1] | Potency [2] | Potency [3] | Potency [4] | Potency [5] | Potency [6] | Potency [7] | Potency [8] | Potency [9] | Potency [10] | Potency [11] | Potency [12] | Potency [13] | Potency [14] | Potency [15] | Potency [17]

CC(CSC(=O)c1ccccc1)C(=O)N1C[C@@H](Sc2ccccc2)C[C@H]1C(=O)O (some centres undefined)
inactive: activity change, negative = cytotoxicity [1] -6.69% [at 19 µM] | activity, positive = activation [2] -3.94% [at 19 µM] | activity change [3] -1.85% [at 11.8 µM, active compounds read high] | activation [4] -0.676% [at 15.8 µM] | activation [5] 0.566% [at 11.8 µM] | activity change, negative = cytotoxicity [6] -12.9% [at 13.5 µM] | activity change, negative = cytotoxicity [7] -5.44% [at 13.5 µM] | activity change, negative = cytotoxicity [8] 14.1% [at 13.5 µM] | activity, negative = inhibition [9] 20.9% [at 12.7 µM] | activation [10] -7.52% [at 15.9 µM] | activity, negative = inhibition [11] 17.6% [at 12.6 µM] | activation [12] -0.159% [at 15.8 µM] | activation [13] -1.82% [at 19 µM] | activity change, negative = inhibition [14] 10.2% [at 19 µM]

Reference: PubChem BioAssay (Tox21)
